Assay outcomes: PubChem BioAssay, National Center for Advancing Translational Sciences (NCATS)
A selection: hits, their analogues and other compounds. The true share with any hit is near 21%.
Cycloheximide cs: counter-screen hit for Shiga toxin inhibitors, cycloheximide. AID 2314. cell reporter, cycloheximide protein synthesis inhibition counterscreen. max response, %. 300,000 tested, 12% active; in the data active = max response mostly above about 13%, no sharp cut-off; inactive = mostly below about 14%; note: read at 38.3 µM for the half of the compounds with a filed dose; 0% is about no effect
Pf growth 48h: P. falciparum growth inhibition at 48 hours (one generation). P. falciparum luciferase growth in erythrocytes, 48 h. Potency, µM (series often up to 28.7 µM), inactives show at the top dose activity change, negative = inhibition, actives largely listed as inhibitors. 310,000 tested, 5.9% active. AID 504832; note: potency is the fitted concentration of half-maximal effect; % is set by controls: 0 for no effect and ±100 for the full control effect
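Growth was read as firefly luciferase luminescence after a 48 h, 37 C, 5% CO2 exposure of compounds to reporter-bearing P. falciparum cultures (0.1% parasitemia, 2% hematocrit final) in Albumax-supplemented RPMI 1640.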
NS1 function inh: influenza NS1 inhibition; 270,000 tested, 0.4% active; Potency, µM (highest dose often 46.1 µM), for the others: at the top dose activity, positive = more growth; AID 2326; calls by dose curve; note: potency is the fitted concentration of half-maximal effect; actives are rising curves; nearly all actives have a fitted effect of over 50% in size
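Growth recovery, yeast-based: influenza A NS1 expressed in S. cerevisiae causes slow growth, and suppressors are detected by OD600. The parent strain without NS1 is used as positive control.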
Pf growth 96h: P. falciparum growth inhibition at 96 hour, primary screen for plastid delayed-death inhibitors; AID 504834; P. falciparum luciferase reporter growth, 96 h; Potency, µM (highest dose often 28.7 µM), for the others: top-dose activity change, negative = inhibition, hits mostly inhibitors; 320,000 tested, 6.9% active; note: potency is the fitted concentration of half-maximal effect; % is set by controls: 0 for no effect and ±100 for the full control effect
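Compounds incubated with erythrocytes infected by luciferase-expressing P. falciparum (2% hematocrit, 0.05% parasitemia final) for 96 hours, 37 C in 5% CO2. Growth inhibition scored as decreased luciferase luminescence.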
Shiga toxin inh: inhibitors of Shiga toxin in Vero cells; inhibition, % at 38.7 µM; Vero cells, Shiga toxin protein synthesis inhibition reporter; 290,000 tested, 9.2% active; in the data active = inhibition mostly above about 28%, no sharp cut-off; inactive = mostly below about 43%; note: 0% is about no effect
* = called active by the depositor; ? = inconclusive; . = no result shown; [ ] = another dose, or the depositor's remark. Unless noted, calls come from the whole dose curve; as a rule, active = well fitted inhibition curve with a large enough effect; inconclusive = small, poorly fitted or top-dose-only effect, or another doubt; inactive = no such curve, though single readings can be large or run the other way.

SMILES	Cycloheximide cs	Pf growth 48h	NS1 function inh	Pf growth 96h	Shiga toxin inh
COc1cc2c(cc1OC)-c1cc(=Nc3c(C)cc(C)cc3C)n(C)c(=O)n1CC2	.	0.67µM*	-41%	0.76µM*	.
Cc1ccc(COc2ccc(/C=N/O)cc2)cc1	43*	130%	-18%	41%	87*
O=C(O)c1cccc(CSc2nnc(Cc3ccccc3)o2)c1	15	47%	-19%	.	44*
CCCn1c(SCC(=O)Nc2nc(C)c(C(=O)OC)s2)nnc1C(C)C	-5	?	-2%	6%	15
Cc1cc(Br)ccc1OCC(=O)NC1CCCC1	35*	10%	-14%	-27%	52*
O=c1cc(-c2cccc(Br)c2)oc2cccc(O)c12	-3	33%	-2%	9%	-7
CN1CCC(N(C)C(=O)c2ccc(Cl)c(S(=O)(=O)Nc3cc(Cl)ccc3Cl)c2)CC1	.	?	.	-33%	.
COc1ccc(OCC(=O)Nc2ccc3c(c2)nc(CCN2CCOCC2)n3C)cc1	-2	?	-4%	3%[5.75 µM]	14
C=CCn1c(SCC(=O)N(C(C)CC)C2CCS(=O)(=O)C2)nc2ccccc2c1=O (stereo not given)	.	?	.	5.9µM*	.
COc1cc(/C=N/NC(=O)NC2CCCCC2)ccc1O	14*	3%	-1%	26%	43*
Cn1c(=O)n(C)c2cc([N+](=O)[O-])c(N3CCN(S(=O)(=O)c4ccc(C(C)(C)C)cc4)CC3)cc21	1	9.3µM*	13%	?	-8
CCOC(=O)c1c(C)[nH]c2cc(Br)c(O)cc12	38*	.	-30%	.	65*
O=C(Cc1cccs1)N/N=C/C=C/c1ccccc1[N+](=O)[O-]	22*	49%	-3%	93%	62*
COc1ccc(-c2c(C)nn3c(-c4ccccc4)cc(-c4ccccc4)nc23)cc1OC	7	.	.	.	2
CS(=O)(=O)N1CCc2cc(C(=O)Nc3ccc(Cl)cc3)ccc21	17*	-20%	-4%	55%	13
COc1cccc2c1OC1(C)CC2NC(=O)N1c1cccc(C(=O)Nc2ccc3c(c2)OCCO3)c1 (stereo not given)	33*	-18%	-1%	?	93*
CN(C)c1ccc2nc3c(C(=O)O)cc(=O)c(O)c-3oc2c1	.	.	-10%	.	.
C[C@H](C(=O)O)c1cccc(Oc2ccccc2)c1	.	-11%[12.8 µM]	.	-18%[12.8 µM]	.
CCOCc1c(C(=O)Nc2ccccc2N2CCN(C)CC2)oc2ccccc12	.	?	.	13µM*	.
Cc1ccc(C(=O)Cn2nnc3ccccc32)cc1C	69*	303%	-7%	263%	140*
O=C(C1CCN(c2nc3ccc(Br)cc3s2)CC1)N1CCC2(CC1)OCCO2	30*	41%	?	4.7µM*	59*
Cc1cc(C)cc(NC(=O)CCc2nc3ccccc3[nH]2)c1	-1	5%	10%	3.3µM*	-12
O=C(O)CSc1nc2ccccc2o1	30*	33%	2%	-1%	78
CCc1ccc(C2CC(c3ccccc3)Nc3nc(N)nn32)cc1 (stereo not given)	5	9%	5%	1.9µM*	18
COc1ccc(NC(=O)CSc2nc3[nH]c(=O)cc(O)c3s2)c(OC)c1	.	10µM*	.	1%	.
SMILES	Cycloheximide cs	Pf growth 48h	NS1 function inh	Pf growth 96h	Shiga toxin inh
O=C(COC(=O)CCCc1nc2ccccc2s1)NC(=O)NCc1ccco1	0	-7%	.	2%	-2
CC(=O)C1=NN(c2ccccc2)C(c2ccc3c(c2)OCO3)N1c1ccccc1 (stereo not given)	-1	?	2%	?	24
C=CCc1c(C)nc(N2CCSCC2)[nH]c1=O	-1	-7%	3%	25%	20
C/C(Cl)=C/CSc1nn2c(=O)c3ccccc3nc2s1	41*	.	-65%	46%	62*
CCOc1ccc(CN(CCC#N)C(=S)NC(=O)c2ccccc2)cc1	1	?	-28%	?	13
Nc1ccccc1C(=O)N/N=C1\C2CN3CCN(C2)CC1(c1ccccc1)C3	50*	48%	4%	7%	81*
Cc1cc(C)cc(NC(=O)c2cc(C)n(Cc3cccs3)c2C)c1	49*	138%	3%	117%	53*
COC(=O)c1ccc2c(c1)C(C)(C)C(/C=C/c1ccc(OC)c(OC)c1OC)=[N+]2C	-11	2.3µM*	-9%	2.3µM*	-28
O=C(COc1ccc(S(=O)(=O)N2CCCCC2)cc1)N1CCCC1	0	?	-1%	68%	-5
O=C(Nc1nnc(SCc2ccccc2F)s1)C1=COCCO1	57*	21%	-21%	37%	116*
COc1cc(/C=N/NC(=O)CC2(C)OCCCO2)ccc1OCc1ccccc1	23*	-17%	-22%	5%	9
CCCc1cc(=O)n2c(nc3ccccc32)[nH]1	18*	?	-31%	.	37
COCCNC(=O)c1cc2cc3ccc(OC)cc3nc2o1	42*	7%[0.00184 µM]	-3%	16%	50
Cc1ccc(S(=O)(=O)N=S(CC2CC2(Cl)Cl)CC2CC2(Cl)Cl)cc1 (stereo not given)	8	.	2%	0%	3
COc1ccccc1-n1cnc2cc(C(=O)NC3CCCC3)ccc21	2	?	-2%	?	19*
CCCCn1c2nc3ccccc3nc2c2c(=O)n(C(C)CC)cnc21 (stereo not given)	-4	19%	-3%	9%	-23
CC(=O)Nc1cccc(C(=O)N2CCC(n3nccc3NC(=O)CC(C)C)CC2)c1	2	6%	8%	32%	-6
CCCNC(=S)N1CCN(c2nc(-c3ccc(C)cc3)cs2)CC1	13*	-4%	21%	?	-2
Cc1cc(C)c(S(=O)(=O)NCc2cccnc2)cc1C	-2	?	6%	12µM*	-15
CCC(=O)N(Cc1ccco1)Cc1cc2cccc(C)c2n2nnnc12	-3	-11%	.	?	-4
CCC(=O)c1ccc(OCC(O)CNCCc2ccc(Cl)cc2)cc1 (stereo not given)	1	12µM*	2%	?	-8
Cc1nc2cc(NC(=O)c3ccc(N4C(=O)CCC4=O)cc3)ccc2s1	23	?	.	8%	34
COc1ccc(CCNS(=O)(=O)c2cc(C(=O)O)c(Cl)cc2Cl)cc1	-6	-31%[1.15 µM]	5%	-40%[1.15 µM]	6
Cc1cc(C(=O)Cn2nnc3ccccc3c2=O)c(C)n1Cc1cccs1	37*	82%	0%	107%	52
COc1ccc(-c2cc(C(=O)NC3CCCCC3)no2)cc1OC	-3	9%	0%	4%	4
CCN1CCCC1CNC(=O)c1ccc(N2CCOCC2)c(NS(=O)(=O)c2ccc(OC)cc2)c1 (stereo not given)	-2	-19%	.	16%	-5
COc1ccc(OCc2nnc(SCC(=O)Nc3ccccc3C#N)o2)cc1	-4	3%	3%	15%	-2
O=C(Cc1ccc(NC2=NC3CS(=O)(=O)CC3S2)cc1)NCc1ccc(Cl)cc1 (stereo not given)	-1	16%	-11%	?	0
